Activity calls are given as the source filed them.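 How the source made its calls: active means percent response above 42, roughly 3 SD of non-fluorescent test compounds; inactive means the rest.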
Target: Beta-2 adrenergic receptor (Homo sapiens) (UniProt P07550)
Experiment: agonist-induced loss of surface beta2AR – cell-based, FAP fluorogen, flow cytometry, validation set, pilot screen (AID 504459);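 further: agonist-driven loss of surface beta2AR via internalization measured by FAP dye flow cytometry; reference of the scale not given here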
Settings: Am2.2-beta2AR cells, at 10 µM, stronger effect = higher value

Sequence of Beta-2 adrenergic receptor (Homo sapiens) (P07550 whole entry, looked up): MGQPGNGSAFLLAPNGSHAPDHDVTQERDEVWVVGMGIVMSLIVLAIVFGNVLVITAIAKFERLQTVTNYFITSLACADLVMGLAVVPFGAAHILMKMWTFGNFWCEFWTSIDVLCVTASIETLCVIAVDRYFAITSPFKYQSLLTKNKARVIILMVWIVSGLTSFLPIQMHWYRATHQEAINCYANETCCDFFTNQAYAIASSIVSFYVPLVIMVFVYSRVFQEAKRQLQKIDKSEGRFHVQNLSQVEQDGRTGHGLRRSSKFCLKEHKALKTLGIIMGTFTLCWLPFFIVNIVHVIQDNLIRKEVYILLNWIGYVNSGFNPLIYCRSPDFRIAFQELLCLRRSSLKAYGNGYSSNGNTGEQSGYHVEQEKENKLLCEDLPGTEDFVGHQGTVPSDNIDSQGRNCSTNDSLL

`Cc1oc2cc(O)cc(O)c2c(=O)c1-c1ccc2c(c1)OCCCO2` was tested. Which response did it give?
The response was 5% (inactive).

`O=C(c1ccco1)N1CCCN(Cc2nc(-c3ccc4c(c3)OCO4)no2)CC1` was tested. Which response did it give?
Its response is -9.4% (inactive).

With `COc1ccc2nc(S(=O)Cc3ncc(C)c(OC)c3C)[nH]c2c1` (stereo not given) as the compound, how does the response read?
Its response is 24.8% (inactive).

How did the response turn out when `CSCCC(NC(C)=O)C(=O)Oc1ccc2c3c(c(=O)oc2c1)CCCC3` (stereo not given) was run?
Its response is -6.44% (inactive).

`CCOC(=O)C1NN=C(C(=O)c2ccccc2)C1c1ccc(Cl)cc1` (stereo not given) was tested. Which response did it give?
The response was 3.04% (inactive).

How did the response turn out when `CSCCC(NC(=O)OC(C)(C)C)C(=O)Oc1ccc2c(=O)c(-c3ccc4c(c3)OCCO4)coc2c1` (stereo not given) was run?
Its response is 0.95% (inactive).

For `COc1cc2c(cc1OC)/C(=C/c1ccc(Cl)cc1)C(=O)OC2`, which response is on record?
The response was -8.94% (inactive).

Which response does the source give for `COc1ccc(-c2coc3c(CN4CCOCC4)c(O)ccc3c2=O)cc1` here?
The response was -34.4% (inactive).

How did the response turn out when `OCCC1CN(Cc2ccccc2-c2ccco2)CCN1C1CCCC1` (stereo not given) was run?
The response was -21.4% (inactive).

`O=C(O)C1CCN(C(=O)COc2ccc3c4c(c(=O)oc3c2)CCC4)CC1` was tested. Which response did it give?
Its response is -31% (inactive).

Which response does the source give for `Cc1ccc(C(=O)NCCNC(=O)c2ccccc2)cc1` here?
The response was -20.1% (inactive).

`CC(=O)OCC(=O)[C@@]1(O)CC[C@H]2[C@@H]3CCC4=CC(=O)C=C[C@]4(C)[C@H]3[C@@H](O)C[C@@]21C` was tested. Which response did it give?
Its response is 4% (inactive).

How did the response turn out when `CCCc1cc(C(N)=S)ccn1` was run?
Its response is -5.23% (inactive).

For `Cc1ccc(Cl)c(Nc2ccccc2C(=O)O)c1Cl`, which response is on record?
The response was -14.2% (inactive).

How did the response turn out when `COc1ccccc1/C=C/C(=O)OCCN1CCOCC1` was run?
Its response is -13.3% (inactive).

With `Fc1ccc(-c2cc(-c3ccccc3)nc(-n3cccn3)n2)cc1` as the compound, how does the response read?
The response was 8.42% (inactive).

For `O=c1c(-c2ccccc2)c(O)c2cccc3c2n1CCC3`, which response is on record?
Its response is -27.7% (inactive).

With `COc1cc(CC(=O)NCCc2ccc(S(N)(=O)=O)cc2)cc(OC)c1OC` as the compound, how does the response read?
The response was -8.65% (inactive).

With `CN(C)CCC(c1ccc(Cl)cc1)c1ccccn1` (stereo not given) as the compound, how does the response read?
The response was -9.09% (inactive).

With `Cc1ccc2nc(N=C(N)N)nc(C)c2c1` as the compound, how does the response read?
The response was -5.11% (inactive).

For `CCn1c(N2CCN(CC(=O)c3c(C)n(C)c4ccc(OC)cc34)CC2)nc2c1c(=O)[nH]c(=O)n2C`, which response is on record?
Its response is -1.41% (inactive).

Which response does the source give for `CC1(c2ccccc2)CC(C)(C)N2C(=O)C(=O)c3cccc1c32` (stereo not given) here?
Its response is 20.4% (inactive).

How did the response turn out when `O=C(COc1cc(O)c2c(=O)c3ccccc3oc2c1)OCc1ccccc1` was run?
The response was -4.65% (inactive).

With `C[N+](C)(C)CCOP(=O)([O-])OC[C@H](O)CO` as the compound, how does the response read?
The response was 2.22% (inactive).

`O=C(/C=C/Sc1ccccc1)c1ccccc1` was tested. Which response did it give?
The response was 28.9% (inactive).

How did the response turn out when `O=C1Cc2ccccc2C(c2ccccc2)N1` (stereo not given) was run?
The response was -4.45% (inactive).

Which response does the source give for `Cc1ccc(NC(=O)CSc2nc(O)c(Cc3ccccc3)c(=O)n2-c2ccccc2)cc1` here?
Its response is 3.5% (inactive).

For `COCCn1c(SCCOc2ccccc2)nc2ccccc2c1=O`, which response is on record?
Its response is -6.97% (inactive).

`CC(=O)Oc1ccc2c(=O)c(Oc3ccccc3[N+](=O)[O-])coc2c1` was tested. Which response did it give?
Its response is -4.04% (inactive).

For `CCc1c(C(C)=O)oc2ccc3c(C)cc(=O)oc3c12`, which response is on record?
Its response is 1.28% (inactive).

Which response does the source give for `COc1ccc(-c2[nH]ncc2CN(C)C(C)c2ccon2)c(OC)c1` (stereo not given) here?
The response was -3.13% (inactive).

`Cc1c(O)c(=O)ccn1C` was tested. Which response did it give?
Its response is -11.3% (inactive).

How did the response turn out when `COc1ccc2cc(C(=O)Nc3ccc(S(N)(=O)=O)cc3)sc(=O)c2c1OC` was run?
Its response is 19.2% (inactive).

For `Cc1cnc(NC(=O)C2=C(O)c3ccccc3S(=O)(=O)N2C)s1`, which response is on record?
The response was 1.12% (inactive).

With `O=C(O)c1ccc(N2C(=O)/C(=C\c3ccccc3)N=C2c2ccccc2)cc1` as the compound, how does the response read?
Its response is -17.4% (inactive).

Which response does the source give for `O=C(CCC(=O)NCCO)NCCO` here?
The response was -19.9% (inactive).

Which response does the source give for `CC(=O)O[C@H]1C[C@@]2(C)[C@@H](C[C@@H](O)[C@H]3[C@@]4(C)CC[C@@H](O)[C@@H](C)C4CC[C@@]32C)/C1=C(\CCC=C(C)C)C(=O)O` (stereo not given in full) here?
Its response is -16.8% (inactive).

With `O=C(c1cc2cc(Br)ccc2o1)N1CCCC1` as the compound, how does the response read?
Its response is -10.4% (inactive).

`CCOc1ccc2nc(NC(=O)NC3CCCCC3)sc2c1` was tested. Which response did it give?
Its response is 3.3% (inactive).

How did the response turn out when `O=C(/C=C/c1c[nH]c2ccccc12)c1cccc2ccccc12` was run?
The response was 63.6% (active).

Reference: PubChem BioAssay
